Targets with a hit are over-represented here; the source holds about 8,800 in all. About 0.5% of all pairs of compound and target were hits.
Compound: CCCS(=O)(=O)Nc1ccc(F)c(C(=O)c2c[nH]c3ncc(-c4ccc(Cl)cc4)cc23)c1F [vemurafenib]
Assay: log2 fold change, soluble protein after heating vs DMSO (PISA); higher = thermal stabilisation; K562 lysate, 10 uM; active = over 0.2 and 3.5 SD of the protein, either way, in both replicates (recomputed)
Outline: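 Quantification was by TMTpro 16plex LC-MS/MS with equalised channel sums, applied to the supernatant after 21,000xg for 90 min. Samples were crude K562 extract at 1 mg/mL protein in PBS pH 7.4 with 1 mM MgCl2, treated with 10 μM compound for 30 min, heated for 3 min across 48°C-58°C, pooled and brought to 0.5% NP-40 at 4°C. Values are log-two fold changes in thermal stability relative to solvent controls, from duplicates.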

UniProt O76041, sequence (O76041 whole entry, looked up): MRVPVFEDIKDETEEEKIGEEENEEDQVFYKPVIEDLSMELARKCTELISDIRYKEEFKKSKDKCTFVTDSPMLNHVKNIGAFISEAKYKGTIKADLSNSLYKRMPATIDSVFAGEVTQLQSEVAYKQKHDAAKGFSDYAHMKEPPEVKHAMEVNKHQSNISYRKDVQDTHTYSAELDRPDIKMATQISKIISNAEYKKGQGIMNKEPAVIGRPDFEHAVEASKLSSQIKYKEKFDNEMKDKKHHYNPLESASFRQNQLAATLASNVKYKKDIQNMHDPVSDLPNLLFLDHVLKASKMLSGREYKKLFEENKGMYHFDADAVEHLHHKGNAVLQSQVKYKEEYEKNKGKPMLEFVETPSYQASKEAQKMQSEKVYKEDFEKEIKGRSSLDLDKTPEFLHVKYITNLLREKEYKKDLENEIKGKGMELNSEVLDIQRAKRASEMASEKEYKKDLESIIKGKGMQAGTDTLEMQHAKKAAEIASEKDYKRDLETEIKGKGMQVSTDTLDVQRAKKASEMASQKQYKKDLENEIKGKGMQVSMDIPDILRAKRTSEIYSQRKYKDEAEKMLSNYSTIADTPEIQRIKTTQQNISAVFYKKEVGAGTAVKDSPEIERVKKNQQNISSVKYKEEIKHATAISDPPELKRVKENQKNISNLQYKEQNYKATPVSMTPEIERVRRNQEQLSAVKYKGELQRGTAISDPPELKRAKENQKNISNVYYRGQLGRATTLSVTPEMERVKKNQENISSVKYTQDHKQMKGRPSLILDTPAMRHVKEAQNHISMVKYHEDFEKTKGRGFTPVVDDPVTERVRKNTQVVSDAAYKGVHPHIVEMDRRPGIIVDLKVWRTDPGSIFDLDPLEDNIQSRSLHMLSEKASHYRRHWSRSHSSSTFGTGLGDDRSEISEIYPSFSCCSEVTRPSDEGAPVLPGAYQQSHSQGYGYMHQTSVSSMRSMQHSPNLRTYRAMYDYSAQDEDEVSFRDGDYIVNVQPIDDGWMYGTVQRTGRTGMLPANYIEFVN
UniProt Q5TEU4, sequence (Q5TEU4 whole entry, looked up): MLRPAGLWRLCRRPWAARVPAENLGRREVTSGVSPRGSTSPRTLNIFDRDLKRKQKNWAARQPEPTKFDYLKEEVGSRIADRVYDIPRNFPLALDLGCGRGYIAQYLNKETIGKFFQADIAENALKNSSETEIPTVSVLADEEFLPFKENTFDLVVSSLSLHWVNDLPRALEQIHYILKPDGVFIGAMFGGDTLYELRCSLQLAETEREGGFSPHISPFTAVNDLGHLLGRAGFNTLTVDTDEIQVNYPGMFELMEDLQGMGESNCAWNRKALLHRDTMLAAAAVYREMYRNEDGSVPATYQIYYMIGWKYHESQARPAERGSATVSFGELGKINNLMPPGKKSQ
UniProt P21359, sequence (P21359 whole entry, looked up): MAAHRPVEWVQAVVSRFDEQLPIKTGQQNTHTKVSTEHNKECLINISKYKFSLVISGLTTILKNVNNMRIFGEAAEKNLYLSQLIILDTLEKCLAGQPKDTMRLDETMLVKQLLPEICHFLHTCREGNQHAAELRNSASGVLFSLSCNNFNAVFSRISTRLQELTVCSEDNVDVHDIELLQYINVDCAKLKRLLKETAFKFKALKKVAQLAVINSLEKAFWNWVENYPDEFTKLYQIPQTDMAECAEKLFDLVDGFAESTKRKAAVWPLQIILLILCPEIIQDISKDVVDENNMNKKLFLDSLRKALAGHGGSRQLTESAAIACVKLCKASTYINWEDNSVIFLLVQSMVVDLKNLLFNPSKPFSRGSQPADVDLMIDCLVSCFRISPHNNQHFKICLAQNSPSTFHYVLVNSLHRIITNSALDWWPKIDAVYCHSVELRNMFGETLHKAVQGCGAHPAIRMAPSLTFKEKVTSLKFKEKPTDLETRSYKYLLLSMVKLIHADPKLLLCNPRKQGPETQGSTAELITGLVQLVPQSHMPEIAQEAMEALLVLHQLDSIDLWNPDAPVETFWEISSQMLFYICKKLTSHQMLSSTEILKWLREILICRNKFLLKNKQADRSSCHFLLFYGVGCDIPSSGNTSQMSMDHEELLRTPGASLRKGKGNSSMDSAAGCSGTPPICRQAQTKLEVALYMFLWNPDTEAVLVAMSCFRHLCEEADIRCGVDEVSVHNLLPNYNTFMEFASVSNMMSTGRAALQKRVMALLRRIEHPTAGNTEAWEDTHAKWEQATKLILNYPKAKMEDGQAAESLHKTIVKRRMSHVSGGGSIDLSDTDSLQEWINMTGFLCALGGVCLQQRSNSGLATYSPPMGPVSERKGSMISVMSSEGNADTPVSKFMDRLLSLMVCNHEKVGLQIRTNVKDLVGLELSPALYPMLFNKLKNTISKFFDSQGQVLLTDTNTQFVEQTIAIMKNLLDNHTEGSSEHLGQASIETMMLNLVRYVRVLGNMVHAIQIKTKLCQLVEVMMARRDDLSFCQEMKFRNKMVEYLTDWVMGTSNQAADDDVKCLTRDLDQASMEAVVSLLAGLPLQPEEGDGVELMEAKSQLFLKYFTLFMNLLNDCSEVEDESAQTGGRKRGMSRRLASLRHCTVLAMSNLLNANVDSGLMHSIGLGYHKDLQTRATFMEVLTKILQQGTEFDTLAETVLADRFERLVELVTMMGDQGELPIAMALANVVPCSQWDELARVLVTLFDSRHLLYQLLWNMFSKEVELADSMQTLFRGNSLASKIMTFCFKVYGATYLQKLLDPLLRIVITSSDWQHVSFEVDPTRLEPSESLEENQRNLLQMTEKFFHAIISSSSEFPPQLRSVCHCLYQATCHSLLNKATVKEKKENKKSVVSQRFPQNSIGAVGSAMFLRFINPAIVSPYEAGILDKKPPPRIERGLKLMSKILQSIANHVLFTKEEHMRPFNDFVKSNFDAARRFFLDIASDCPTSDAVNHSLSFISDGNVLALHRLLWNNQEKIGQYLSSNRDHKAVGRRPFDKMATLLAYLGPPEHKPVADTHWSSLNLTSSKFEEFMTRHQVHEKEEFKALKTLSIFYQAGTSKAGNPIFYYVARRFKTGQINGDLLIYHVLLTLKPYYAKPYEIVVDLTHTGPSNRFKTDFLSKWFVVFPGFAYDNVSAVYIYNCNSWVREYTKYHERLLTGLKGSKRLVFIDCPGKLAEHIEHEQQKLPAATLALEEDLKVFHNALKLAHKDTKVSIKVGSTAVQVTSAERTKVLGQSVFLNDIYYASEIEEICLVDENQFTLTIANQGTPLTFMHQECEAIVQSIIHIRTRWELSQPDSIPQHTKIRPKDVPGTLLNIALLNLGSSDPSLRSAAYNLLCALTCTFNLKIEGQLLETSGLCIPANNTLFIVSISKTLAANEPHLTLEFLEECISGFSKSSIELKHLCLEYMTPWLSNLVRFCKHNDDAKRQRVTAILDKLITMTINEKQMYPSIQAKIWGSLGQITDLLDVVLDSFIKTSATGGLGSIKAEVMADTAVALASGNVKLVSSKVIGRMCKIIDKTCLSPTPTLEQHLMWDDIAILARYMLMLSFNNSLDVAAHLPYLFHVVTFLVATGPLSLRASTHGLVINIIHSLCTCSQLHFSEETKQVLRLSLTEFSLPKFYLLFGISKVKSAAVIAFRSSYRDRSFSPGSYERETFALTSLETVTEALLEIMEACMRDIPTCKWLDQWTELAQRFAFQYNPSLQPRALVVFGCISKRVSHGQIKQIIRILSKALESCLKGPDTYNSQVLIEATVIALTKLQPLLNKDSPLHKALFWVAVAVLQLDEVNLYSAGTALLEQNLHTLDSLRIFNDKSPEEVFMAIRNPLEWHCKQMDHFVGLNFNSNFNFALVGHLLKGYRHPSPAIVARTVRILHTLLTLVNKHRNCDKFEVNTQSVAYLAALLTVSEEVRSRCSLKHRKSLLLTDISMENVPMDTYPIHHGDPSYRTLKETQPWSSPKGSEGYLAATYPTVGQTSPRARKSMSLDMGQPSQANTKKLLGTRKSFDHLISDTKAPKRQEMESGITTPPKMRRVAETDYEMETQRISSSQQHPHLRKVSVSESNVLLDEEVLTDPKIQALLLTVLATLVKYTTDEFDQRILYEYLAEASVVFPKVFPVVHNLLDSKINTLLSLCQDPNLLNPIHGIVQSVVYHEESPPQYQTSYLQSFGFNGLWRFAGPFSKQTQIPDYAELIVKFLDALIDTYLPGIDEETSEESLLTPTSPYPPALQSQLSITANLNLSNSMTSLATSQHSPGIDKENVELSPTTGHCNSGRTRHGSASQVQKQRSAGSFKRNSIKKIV
UniProt Q9Y6R0, sequence (Q9Y6R0 whole entry, looked up): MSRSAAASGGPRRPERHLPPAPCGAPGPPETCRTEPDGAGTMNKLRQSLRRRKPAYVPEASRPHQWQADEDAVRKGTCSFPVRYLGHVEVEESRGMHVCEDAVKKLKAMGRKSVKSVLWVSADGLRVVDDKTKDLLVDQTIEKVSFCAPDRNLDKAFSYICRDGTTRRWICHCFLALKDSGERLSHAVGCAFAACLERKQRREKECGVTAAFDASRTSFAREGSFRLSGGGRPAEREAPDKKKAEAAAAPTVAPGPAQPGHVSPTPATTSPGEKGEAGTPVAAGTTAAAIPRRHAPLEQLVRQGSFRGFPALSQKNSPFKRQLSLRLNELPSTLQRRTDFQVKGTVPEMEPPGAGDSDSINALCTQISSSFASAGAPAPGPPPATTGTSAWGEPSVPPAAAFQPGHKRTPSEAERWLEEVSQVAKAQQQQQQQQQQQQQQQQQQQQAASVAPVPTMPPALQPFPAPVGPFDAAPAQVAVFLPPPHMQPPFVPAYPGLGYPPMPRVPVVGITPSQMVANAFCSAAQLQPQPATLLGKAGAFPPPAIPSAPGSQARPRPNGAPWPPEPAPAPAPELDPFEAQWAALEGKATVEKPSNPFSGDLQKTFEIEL
UniProt Q9Y5N5, sequence (Q9Y5N5 whole entry, looked up, one chain of several): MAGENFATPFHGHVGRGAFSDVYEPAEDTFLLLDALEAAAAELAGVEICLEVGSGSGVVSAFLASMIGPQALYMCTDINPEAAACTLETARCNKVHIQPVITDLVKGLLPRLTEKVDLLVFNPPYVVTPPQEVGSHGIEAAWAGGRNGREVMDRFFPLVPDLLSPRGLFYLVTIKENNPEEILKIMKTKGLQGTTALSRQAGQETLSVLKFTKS

log2 fold change, inactive:
MRPS12 (UniProt O15235) 0.062
NOSIP (UniProt Q9Y314) -0.008
N6AMT1 (UniProt Q9Y5N5) 0.201
NEBL isoform 2 (UniProt O76041) 0.014
NAT1 (UniProt P18440) 0.04
NUMBL (UniProt Q9Y6R0) -0.06
NDUFAF5 (UniProt Q5TEU4) -0.015
ORC3 isoform 2 (UniProt Q9UBD5) 0.016
PAK1 (UniProt Q13153) -0.013
OLA1 (UniProt Q9NTK5) 0.025
OARD1 (UniProt Q9Y530) -0.011
NIPBL (UniProt Q6KC79) -0.015
MTA1 (UniProt Q13330) -0.022
MYH11 isoform 2 (UniProt P35749) 0.027
PANK2 (UniProt Q9BZ23) 0.093
NPTN (UniProt Q9Y639) -0.028
NEBL (UniProt O76041) 0.034
NT5DC2 isoform 2 (UniProt Q9H857) 0
NFATC1 (UniProt O95644) 0.004
NUP93 (UniProt Q8N1F7) -0.001
MTCH2 (UniProt Q9Y6C9) 0.013
MTA2 (UniProt O94776) 0.007
NONO (UniProt Q15233) -0.005
NCAPG2 (UniProt Q86XI2) 0.015
NF1 (UniProt P21359) 0.019
NIPSNAP3A (UniProt Q9UFN0) -0.005
PAN2 isoform 2 (UniProt Q504Q3) 0.072
NUP205 (UniProt Q92621) 0.007
NBN (UniProt O60934) 0.011
NCAPD2 (UniProt Q15021) 0.025
NEK9 (UniProt Q8TD19) -0.001
NMRAL1 (UniProt Q9HBL8) -0.03
OSBP2 (UniProt Q969R2) -0.056
NLRP2 (UniProt Q9NX02) -0.011
NUF2 (UniProt Q9BZD4) -0.01
NR3C1 isoform 3 (UniProt P04150) -0.138
